Rows were chosen to be rich in hits. Some 21% of all compounds tested hit in one or more screens of this group.
Pf growth 96h: Primary qHTS for delayed death inhibitors of the malarial parasite plastid, 96 hour incubation | hit rate 6.9% among 320,000 | Potency, µM (highest dose often 28.7 µM), most hits filed as inhibitors | AID 504834, 2011 | P. falciparum luciferase reporter growth, 96 h
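Two parasite generations (96 h, 37 C, 5% CO2) of compound exposure in infected erythrocytes (0.05% parasitemia, 2% hematocrit). Luciferase-reporter P. falciparum; decreased luminescence indicates inhibited growth, aimed at apicoplast-acting delayed death.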
CHX counter: Cycloheximide Counterscreen for Small Molecule Inhibitors of Shiga Toxin; max response, %; hit rate 12% among 300,000; cell reporter, cycloheximide protein synthesis inhibition counterscreen; in the data active = max response mostly above about 13%, no sharp cut-off; inactive = mostly below about 14%; note: read at 38.3 µM for the half of the compounds with a filed dose
Shiga inhibitor: A qHTS for Small Molecule Inhibitors of Shiga Toxin; Vero cells, Shiga toxin protein synthesis inhibition reporter; inhibition, % at 38.7 µM; hit rate 9.2% among 290,000; in the data active = inhibition mostly above about 28%, no sharp cut-off; inactive = mostly below about 43%
NS1 inh: qHTS Assay for Inhibitors of Influenza NS1 Protein Function. Potency, µM (titrated, usually from 46.1 µM). hit rate 0.4% among 270,000. AID 2326, 2010; calls by dose curve; note: actives are rising curves; nearly all actives have a fitted effect of over 50% in size
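Recovery from NS1-induced slow growth read by OD600 in budding yeast switched to galactose assay medium (pH 6.0, -URA) at 1:100 dilution. Compound 23 nl per well; the matching strain lacking NS1 serves as control.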
Pf growth 48h: Primary qHTS for delayed death inhibitors of the malarial parasite plastid, 48 hour incubation | Potency, µM (series often up to 28.7 µM), actives largely listed as inhibitors | AID 504832, 2011 | hit rate 5.9% among 310,000 | P. falciparum luciferase growth in erythrocytes, 48 h
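Luminescence readout; reporter = integrated firefly luciferase in P. falciparum. RBC culture at 2% hematocrit, 0.1% parasitemia final, 37 C/5% CO2; decreased signal taken as growth inhibition.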
A number is an active result; i = inactive; ? = inconclusive; nt = no result shown; [ ] = remark or other dose. Unless noted, calls come from the whole dose curve; as a rule, active = well fitted inhibition curve with a large enough effect; inconclusive = small, poorly fitted or top-dose-only effect, or another doubt; inactive = no such curve, though single readings can be large or run the other way.

SMILES	Pf growth 96h	CHX counter	Shiga inhibitor	NS1 inh	Pf growth 48h
C#CCOCCOCCOCCNc1nc(N2CCN(C(=O)Cn3cc(CCCN=C(N)N)nn3)CC2)nc(N2CCN(C(=O)[C@H](C)n3cc(CCCN=C(N)N)nn3)CC2)n1	?	i	i	i	?
CCC(C)n1c(C)nc2c(c1=O)c1nc3ccccc3nc1n2CCC1=CCCCC1 (stereo unspecified)	11.7µM	i	i	i	13.1µM
O=C(CSc1n[nH]c(=O)n1-c1cccnc1)Nc1ccccc1Cl	i	i	i	i	i
O=C(NC1CCN(Cc2ccccc2)CC1)c1cn(-c2ccccc2)nc1-c1cccnc1	2.3µM	nt	nt	nt	3.7µM
CN1C(=O)Cc2cc(S(=O)(=O)N3CCOCC3)ccc21	4.7µM	i	i	i	i
O=c1c2cc(N3CCOCC3)ccc2[nH]c(=S)n1CCN1CCCC1	?	i	i	i	?
COc1cc(C=O)ccc1OCCCOc1ccccc1[N+](=O)[O-]	i	48	64	i	i
O=C(Nc1c(Cl)ccc2nsnc12)c1ccc([N+](=O)[O-])o1	?	41	51	i	?
CN1CCN(C(=O)c2ccc3c(c2)N(Cc2cccc(Cl)c2)C(=O)c2ccccc2S3(=O)=O)CC1	12µM	i	i	i	?
Oc1c(Br)cc2oc3c(c2c1CNCc1ccccc1)CCCC3	0.294µM	i	i	i	nt
CCCn1c(C2CCCN2c2nc(-c3cccc(Br)c3)cs2)nc2cc(Cl)c(Cl)cc21 (stereo unspecified)	9.3µM	i	i	i	12µM
Cn1c(=O)c2c(ncn2CC(=O)N/N=C/c2c[nH]c3ccccc23)n(C)c1=O	i	i	i	i	i
COc1ccccc1NC(=O)Nc1cccc(NC(C)=O)c1	i	i	i	i	i
CNC(=O)c1[nH]cnc1C(=O)N[C@@H](C)C(=O)OC(C)(C)C	i	i	i	i	i
COc1ccc(N2CCN(C(=O)c3ccccc3Br)CC2)c([N+](=O)[O-])c1	11.7µM	i	i	nt	i[5.75 µM]
CCOC(=O)c1ccc(N2Cc3ccccc3C2=N)cc1	i	34	126	i	nt
CC1CN=C(N(C(=S)Nc2ccccc2)c2cccc(C(F)(F)F)c2)S1 (stereo unspecified)	i	14	i	i	i
O=C(Nc1ccc(Cl)cc1)OCCn1nnnc1C(c1ccccc1Cl)N1CCOCC1 (stereo unspecified)	?	i	i	i	14.7µM
CCC(=O)Nc1ccc(-c2nc3ccccc3c(=O)o2)cc1	i	28.1	79.5	nt	i
COc1ccc(/C=N/NC(=O)CO/N=C(\C)c2cccs2)cc1	?	i	i	i	nt
CC(C)CCNC(=O)C(c1ccncc1)N(CC1CCCO1)C(=O)Cn1nnc(-c2ccc(F)cc2)n1 (stereo unspecified)	i	i	i	i	?
CCOC(=O)c1cn(-c2ccccc2)nc1-c1cccnc1	?	37	50	i	i
COC(=O)c1c(C)[nH]c(C(=O)/C=C/c2ccccc2F)c1C	i	29	62	i	i
CC(C)c1c(Cl)c(O)c(-c2ccccc2)c(=O)n1-c1ccc(F)cc1	i	i	i	i	i
O=C(Nc1ccccc1)OCc1ccccn1	i	26	57	i	i
SMILES	Pf growth 96h	CHX counter	Shiga inhibitor	NS1 inh	Pf growth 48h
Cn1c(=O)c2ncn(CC(=O)N=Nc3c(O)[nH]c4ccccc34)c2n(C)c1=O	i[1.15 µM]	i	i	nt	12µM
CCOc1ccc(-c2ccc3nnc(SCC(=O)NCC4CCCO4)n3n2)cc1 (stereo unspecified)	i	nt	nt	nt	i
Cc1ccc(C(NC(=O)Nc2ccccn2)C(Cl)(Cl)Cl)cc1F (stereo unspecified)	13.1µM	i	i	i	?
O=c1c2c3c(sc2nc2n1CCCCC2)CCCCC3	i	28	73	i	i
O=C(c1ccc(Sc2ccccc2)c([N+](=O)[O-])c1)N1CCOCC1	i	i	i	i	nt
COCCCn1c(=O)/c(=C\c2ccccc2OC(C)C)s/c1=C(/C#N)C(=O)Nc1ccc(C(=O)O)cc1	1.5µM	i	i	i	1.9µM
Cc1cc(-n2nnc3ccccc32)nc2ccccc12	nt	15	i	i	i
CCc1ccc(OCC(=O)NC(NC(=S)Nc2ccc(Cl)cc2)C(Cl)(Cl)Cl)cc1 (stereo unspecified)	13µM	i	i	i	?
O=C(COc1ccc2ccccc2c1Br)Nc1cccnc1	i	37	138	i	i
CCCC(=O)NCCc1c2n(c3ccc(OC)cc13)Cc1ccccc1-2	nt	nt	nt	i	nt
Cn1ncc2c(N3CCOCC3)ncnc21	i	i	i	i	i
COc1cc(OC)c(OC)cc1/C=C1/Cc2ccccc2C1=O	?	i	i	i	i
COc1cc(/C=N/O)cc(Cl)c1OC	i	i	i	i	i
CC(C)OC(=O)c1ccc(NC(=O)c2cccc(-n3cnnn3)c2)cc1	?	nt	nt	nt	12µM
COc1ccc(C(=O)CSc2nc(C)cc(C)n2)cc1C	i	i	i	i	i
CCOC(=O)c1c(N)sc(C(=O)Nc2ccccc2)c1C	i	25.7	73.5	i	i
CCCCn1c(SCC(=O)NCCCOC)nc2c(sc3ccccc32)c1=O	nt	i	i	nt	nt
O=C(NC(Cc1ccccc1)c1nc2ccccc2[nH]1)c1cccc([N+](=O)[O-])c1 (stereo unspecified)	12µM	i	i	i	?
NC(=O)CSc1nnc(NC(=O)C23CC4CC(CC(C4)C2)C3)s1	i	36	i	i	i
COc1ccc(NC(=O)CCCn2c(=O)c3sccc3n(Cc3ccc(C)cc3C)c2=O)cc1	8.28µM	i	i	i	i
S=c1[nH]c2ccccc2s1	nt	i	i	nt	nt
COC(=O)c1ccccc1NC(=O)CC(=O)Nc1ccccc1C(=O)OC	i	i	i	i	i
O=C(NCc1cn(-c2ccccc2)nc1-c1ccccc1)c1cc([N+](=O)[O-])cc([N+](=O)[O-])c1	?	i	i	i	?
Cc1cc(-c2nnc(CCC(=O)NCC(C)c3ccccc3)o2)no1 (stereo unspecified)	i	i	i	i	i
Cc1ccc2c(c1)C(c1ccncc1)=NNC(c1ccc(F)cc1)=N2	i	i	i	nt	?
SMILES	Pf growth 96h	CHX counter	Shiga inhibitor	NS1 inh	Pf growth 48h
CC(=O)c1c(C)[nH]c(C(=O)Nc2cc(S(=O)(=O)N3CCCCC3)ccc2C)c1C	13.1µM	nt	nt	nt	13.1µM
CCCNS(=O)(=O)c1ccc(OCC(=O)N2CCCC2)cc1	i	i	i	i	i
[O]=[Bi][O][Bi]=[O]	i	nt	nt	nt	i
COc1ccc(C2OC3=C(Nc4cc(C)c(C)cc4N3)C2=O)cc1 (stereo unspecified)	i	30	77	i	i
COc1ccccc1N1CCN(C(=O)c2ccc(NS(=O)(=O)c3ccc(C)cc3)cc2)CC1	i	i	i	i	?
COc1cccc(-c2ccc(NC(=O)C3CCCN(Cc4cnn(C(C)C)c4)C3)cc2)c1 (stereo unspecified)	i	i	i	i	?
COc1cccc2sc(N3CCN(c4nc5ccccc5s4)CC3)nc12	i	i	i	i	i
COc1ccccc1C(CNC(=O)c1ccc(OCc2c(C)noc2C)cc1)N1CCCC1 (stereo unspecified)	10µM	nt	nt	nt	10µM
Cc1cc(C)c2c(N=NN3CCCCC3)[nH]nc2n1	i	38	41	i	i
Cc1cccc(C)c1NC(=O)CNC(=O)c1ccc(COc2ccccc2)o1	i	nt	nt	nt	i
CC(=O)c1ccc(S(=O)(=O)N(CC(=O)NC2CC2)Cc2ccc(F)cc2)cc1	i	nt	nt	nt	i
